This is a sample that favours compounds with a hit; in the whole collection about 11% have one here.
Sm TGR block – S. mansoni TGR enzyme inhibition. AID 485364. Potency, µM (top dose mostly 114 µM), most hits filed as inhibitors. purified TGR, DTNB reduction, TNB absorbance 405 nm. Q962Y6. actives 3% (n = 360,000); also: nearly all actives have a fitted effect of over 60% in size
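First, TGR (20 nM dispensed) and NADPH were mixed with compound. Second, a 15 min room-temperature incubation followed. Third, further NADPH and then DTNB were added to start the reaction. Finally, TNB absorbance was monitored kinetically.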
NS1 inh – influenza NS1 inhibition; actives 0.4% (n = 270,000); Potency, µM (top dose mostly 46.1 µM); calls by dose curve; also: actives are rising curves; nearly all actives have a fitted effect of over 50% in size
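Compounds were scored for reversing the slow growth caused by influenza A NS1 in S. cerevisiae, measured by optical density at 600 nm. Assay medium contained 2% galactose at pH 6.0; NS1-free yeast of the same strain were the positive control.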
Pf growth 48h – P. falciparum growth inhibition at 48 hours (one generation). Potency, µM (series often up to 28.7 µM), hits mostly inhibitors. AID 504832. P. falciparum luciferase growth in erythrocytes, 48 h. actives 5.9% (n = 310,000)
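Luciferase-expressing parasites in RBCs, 2% Hct / 0.1% parasitemia final; RPMI 1640 + 0.5% Albumax; 37 C, 5% CO2, one generation; luminescence read-out, lower signal = inhibition.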
Pf growth 96h – inhibits malaria parasite growth, 96 h; P. falciparum luciferase reporter growth, 96 h; Potency, µM (doses to about 28.7 µM), hits mostly inhibitors; actives 6.9% (n = 320,000); AID 504834
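Cell-based qHTS: luciferase-tagged P. falciparum in erythrocytes (2% hematocrit, 0.05% parasitemia final) incubated with compounds for 96 hours, 37 C, 5% CO2; luciferase detection reagent then added and luminescence measured.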
AMA1 RON2 block – AMA1-RON2 (P. falciparum) interaction inhibition | AlphaScreen AMA1-biotinylated RON2 peptide binding | Potency, µM (top dose mostly 58.2 µM), actives largely listed as inhibitors | actives 0.2% (n = 360,000); also: nearly all actives have a fitted effect of over 45% in size
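AMA1 (3D7) with his tag at 25 nM final met compounds first, then biotinylated RON2 peptide at 25 nM; detection used donor plus acceptor beads, 10 µg/mL apiece, read by AlphaScreen after 30 min at room temperature.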
Each line names hits and unclear results; the compound was inactive in the other large screens. Unless noted, calls follow the shape of the dose curve; as a rule, active = well fitted curve in the direction sought with a large enough effect; inconclusive = small, poorly fitted or top-dose-only effect, or another doubt; inactive = no such curve, though single readings can be large; an effect the other way counts as inactive or inconclusive.

O=C1NC(=S)S/C1=C\c1ccc(SCc2ccco2)o1	Sm TGR block 1.3µM, AMA1 RON2 block inconclusive
Cc1nc2ccccc2c(=O)n1/N=C/c1ccc(O)c(O)c1O	Sm TGR block 45µM, AMA1 RON2 block inconclusive
COc1ccc(C(=O)C(C)N(C(=O)c2ccc(Cl)cc2Cl)N2C(=O)C3C4C=CC(C4)C3C2=O)cc1 (stereo unspecified)	Pf growth 48h 7.38µM, Pf growth 96h inconclusive
COc1ccccc1C(=O)C1CCCN(C(=O)CSc2ccccn2)C1 (stereo unspecified)	Pf growth 96h 10.4µM
CCOC(=O)C1(CCCc2ccccc2)CCN(C2CCN(C(C)=O)CC2)CC1	Pf growth 48h inconclusive, Pf growth 96h inconclusive
CC(=O)Nc1ccc(-n2c(CCC(=O)O)ccc2-c2ccc(C)cc2)cc1	Sm TGR block 14µM (no result: NS1 inh, Pf growth 48h, Pf growth 96h, AMA1 RON2 block)
CN1CCN(c2ccc([N+](=O)[O-])c(NCc3ccco3)c2)CC1	Pf growth 96h inconclusive
CCC1=NN2C(=N)/C(=C\c3ccc(SCc4ccco4)o3)C(=O)N=C2S1	Sm TGR block 50µM, Pf growth 96h inconclusive (no result: Pf growth 48h)
CCC(C)n1c(SCc2ccc(F)cc2Cl)nc2ccsc2c1=O (stereo unspecified)	none (no result: NS1 inh, Pf growth 48h, Pf growth 96h, AMA1 RON2 block)
COc1cccc(/C=N/Nc2cc(N3CCOCC3)ncn2)c1O	Pf growth 48h 0.928µM
COc1ccc(S(=O)(=O)N2CCN(S(=O)(=O)c3ccc(C(F)(F)F)cc3)CC2)cc1C	Pf growth 96h 12µM
C/C(CC(=O)Nc1cccc(Cl)c1C)=N\NC(=O)Cc1csc(N)n1	none (no result: NS1 inh)
NCC#Cc1ccccc1	none (no result: Sm TGR block, Pf growth 48h, Pf growth 96h, AMA1 RON2 block)
C=CCN1C(=O)C(Cc2ccc(F)cc2)S/C1=N/N=C/c1ccco1 (stereo unspecified)	Pf growth 96h inconclusive
Cc1ccc(-c2nnc(Nc3ccc(CC(N)=O)cc3)c3ccccc23)cc1S(=O)(=O)NCC1CCCO1 (stereo unspecified)	Pf growth 48h 0.83µM, Pf growth 96h inconclusive
O=C1C(=O)N(CCCn2ccnc2)C(c2ccc(Cl)cc2)/C1=C(\O)c1ccc2c(c1)OCCO2 (stereo unspecified)	none
CC(C)c1cc(NC(=O)CCl)on1	Sm TGR block 13µM, Pf growth 48h 3.3µM, Pf growth 96h inconclusive (no result: NS1 inh)
Cc1ccccc1C1c2[nH]c3ccccc3c2C[C@H]2C(=O)N(C3CCN(Cc4ccccc4)CC3)CC(=O)N12 (stereo partly specified)	Pf growth 48h 3.29µM, Pf growth 96h 0.329µM (no result: AMA1 RON2 block)
Cc1ccc(CSCCNC(=O)CN(c2ccccc2)S(C)(=O)=O)cc1	none
Cc1csc(N/N=C\c2cccnc2)n1	Sm TGR block 22.4µM (no result: NS1 inh)
COc1ccc(OC)c(N(CCN2C(=O)c3ccccc3C2=O)C(=O)CCl)c1	none (no result: Sm TGR block, NS1 inh, Pf growth 48h, Pf growth 96h)
COC(=O)C1=C(c2ccc3ccccc3c2)C[C@@H]2CC[C@H]1N2C(=O)NCc1ccc(F)cc1	Pf growth 48h 8.28µM, Pf growth 96h inconclusive (no result: NS1 inh)
COc1ccc([C@H]2CC(=O)C=C(c3ccc(CNC(=O)OC(C)(C)C)cc3)C2)cc1	Pf growth 48h 11.7µM, Pf growth 96h 5.86µM (no result: NS1 inh)
COC(=O)C1=C(C)NC(=O)NC1c1ccc(-c2ccccc2Cl)o1 (stereo unspecified)	Sm TGR block 25.1µM, Pf growth 96h 3.7µM (no result: NS1 inh)
CCOC(=O)CN(C(=O)COc1nc(-c2ccccc2)cc(C)c1C#N)c1ccccc1C	Pf growth 48h 13µM, Pf growth 96h inconclusive
CCOc1ccc(Br)cc1C1C(C(=O)OC)=C(N)Oc2cc(N(C)C)ccc21 (stereo unspecified)	Pf growth 96h inconclusive (no result: Pf growth 48h)
C[C@H]1[C@@H](OC(=O)CCC(=O)O)OC2OC3(C)CC[C@H]4[C@H](C)CC[C@@H]1[C@@]24OO3 (stereo partly specified)	Pf growth 48h 0.0019µM, Pf growth 96h 0.0013µM (no result: Sm TGR block, NS1 inh, AMA1 RON2 block)
Cc1ncc(CN2CCCC(C(=O)c3ccc(C(C)(C)C)cc3)C2)s1 (stereo unspecified)	Pf growth 48h inconclusive, Pf growth 96h inconclusive
CCC(=O)Nc1ccc(C(=O)CSc2nnc(-c3ccccc3F)n2C2CC2)cc1	Pf growth 48h 2.62µM, Pf growth 96h 2.94µM
COC(=O)c1[nH]c2ccc(C)cc2c1NC(=O)CN1CCCC(C)(C)C1	Pf growth 48h inconclusive, Pf growth 96h 11.7µM
Cc1ccc(C(=O)NCCCNC(=O)c2ccco2)cc1C	Pf growth 96h inconclusive
CC12C=CC(=O)C=C1CCC1C2C(O)CC2(C)C1CCC2(O)C(=O)CO (stereo unspecified)	none (no result: Sm TGR block, NS1 inh, Pf growth 48h, Pf growth 96h)
O=Cc1ccc(Oc2cc(-c3ccccc3)nc(-c3ccccc3)n2)cc1	Pf growth 96h 13.1µM
CCOC(=O)CN(C(=O)COc1nc(-c2ccccc2)cc(C)c1C#N)c1ccccc1	Pf growth 48h inconclusive, Pf growth 96h inconclusive
c1ccc(SC(Sc2ccccc2)c2ccc3c(c2)OCO3)cc1	none (no result: Sm TGR block, Pf growth 48h, Pf growth 96h, AMA1 RON2 block)
COC(=O)C1=C(c2cccc(OCc3ccccc3)c2)C[C@@H]2CC[C@H]1N2C(=O)NCCN1CCOCC1	Pf growth 48h inconclusive, Pf growth 96h 5.22µM (no result: NS1 inh)
COc1cc(C(=O)N(Cc2cccc(Cl)c2)C2CCS(=O)(=O)C2)cc(OC)c1OC (stereo unspecified)	Pf growth 48h inconclusive (no result: Pf growth 96h)
CCN(CC)c1ccc(C(=O)OCC(=O)Nc2ccccc2-c2ccccc2)cc1	NS1 inh inconclusive, Pf growth 48h inconclusive, Pf growth 96h 10µM
OCCN1CCN(CC(O)COCCOc2ccc(Br)cc2)CC1 (stereo unspecified)	none
COc1ccc(C(=O)C2CCCN(Cc3cccn3-c3ccccn3)C2)cc1F (stereo unspecified)	Pf growth 48h 9.28µM
O=C(c1cccc(Cl)c1)C1CCCN(C(=O)c2ccoc2)C1 (stereo unspecified)	Pf growth 96h 10µM
COc1cccc(C(C(=O)NC2CCCCC2)N(C(=O)c2ccco2)c2ccc(-n3cnnn3)c(C)c2)c1 (stereo unspecified)	Pf growth 48h 15µM
C[C@@H]1CCC2[C@@H](C)C(=O)O[C@@H]3OC4(C)CCC1[C@@]23OO4 (stereo partly specified)	none (no result: Sm TGR block, NS1 inh, Pf growth 48h, Pf growth 96h)
Cn1c(Cc2ccc3c(c2)OCO3)nnc1SCC(=O)N1CCc2ccccc2C1	Sm TGR block 45µM
CCCCN(CC)CCCNC(=O)c1cn(C)c2ccc(S(=O)(=O)N(C)C3CCCCC3)cc2c1=O	Pf growth 48h inconclusive, Pf growth 96h 14.7µM
N#CC1(NC(=O)COC(=O)c2cc(O)c3ccccc3c2O)CCCCC1	Sm TGR block 22µM, Pf growth 48h inconclusive, Pf growth 96h 12µM (no result: NS1 inh)
Cc1sc2ncn(CC(=O)NCCCC(=O)N3CCCCC3)c(=O)c2c1C	none
N/C(Cc1ccc([N+](=O)[O-])cc1)=N\OC(=O)CC1CCCCC1	Pf growth 48h 13µM, Pf growth 96h inconclusive
O=C(Cc1ccccc1)N/N=C/c1ccccc1OCc1ccc(Cl)cc1	none
COc1ccccc1N1CCN(Cc2ccc(Br)o2)CC1	none (no result: Pf growth 96h)
C=CCN(c1ccc(C(=O)Nc2cccc([N+](=O)[O-])c2)cc1)S(C)(=O)=O	Pf growth 96h inconclusive
CCCS(=O)(=O)N1CCCC(C(=O)NCCN(Cc2ccccc2)C(C)C)C1 (stereo unspecified)	none
CCN1C(=O)/C(=c2\sc3nc(=O)c(Cc4ccccc4)nn3c2=O)c2ccccc21	Sm TGR block 3.5µM
COc1cc(NS(=O)(=O)c2ccc(NC(=S)NC(=O)c3ccco3)cc2)nc(OC)n1	Sm TGR block 32µM
C=CC1CN2CCC1CC2C(O)c1ccnc2ccccc12 (stereo unspecified)	none (no result: Sm TGR block, NS1 inh, Pf growth 48h, Pf growth 96h)
CC(NCc1ccccc1C(F)(F)F)C(O)c1ccccc1 (stereo unspecified)	Pf growth 48h 8.3µM (no result: Sm TGR block)

Bioassay records deposited in PubChem by National Center for Advancing Translational Sciences (NCATS).
